In PubChem BioAssay one finds composite z-score and z-score data, which are given here for eleven molecules.

Experiment [1] is described as follows: binders of probe aFSTL3 on microarray, primary screen, stem cell growth factor project, biochemical, small-molecule microarray, fluorescence 635/667 (AID 1064).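 Note: measures binding of the biotinylated anti-FSTL3 antibody to printed compounds.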 Conditions: higher = more signal.
Experiment [2] is described as follows: binders from COS7 lysate, DM2A8 probe, primary screen, torsin A project, cell lysate, small-molecule microarray, fluorescence 635/667 (AID 1065). Conditions: higher = more signal, COS7 lysate expressing mutant human TOR1A.
Experiment [3] is described as follows: binders of probe aFGF2 on microarray, primary screen, stem cell growth factor project, biochemical, small-molecule microarray, fluorescence 635/667 (AID 1067).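 Note: measures binding of biotinylated aFGF2 protein to printed compounds on slides; z-score merges feature fluorescence and signal-to-noise across triplicate slides.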 The conditions noted are these: higher = more signal.
A short description of experiment [4]: binders of probe aFGF10 on microarray, primary screen, stem cell growth factor project, biochemical, small-molecule microarray, fluorescence 635/667 (AID 1071).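 Note: score merges 667 nm spot intensity and signal to noise from triplicate slides.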 Conditions: higher = more signal.
In experiment [5] the target is Neurogenic locus notch homolog protein 2 (Homo sapiens) (UniProt Q04721). In words: Notch2 binders on small-molecule microarrays, primary screen, biochemical, small-molecule microarray, 635 nm fluorescence, stem cell growth factors (AID 1073). Conditions: Notch2 binding, higher = more signal.
The target of experiment [6] is Pro-neuregulin-1, membrane-bound isoform (Homo sapiens) (UniProt Q02297). In words: NRG1 binders on small-molecule microarrays, primary screen, psychiatric disease protein project, biochemical, small-molecule microarray, fluorescence 635/667 (AID 1075).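 Note: score combines 667 nm spot fluorescence with signal to noise.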 The conditions noted are these: NRG1 binding, 635 nm fluorescence, higher = more signal.
Experiment [7] has as its system Neuregulin-1 EGF-like domain. Briefly: binders of neuregulin-1 EGF-like domain, primary screen, biochemical, small-molecule microarray, 635 nm fluorescence (AID 1081).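 Note: binding of the protein to compounds printed on small-molecule microarray slides.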 Conditions: small-molecule microarray binding, higher = more signal.
Experiment [8] is described as follows: FRG1 promoter luciferase signal modulators, primary screen, FRG1 inhibition for FSHD, cell-based, C2C12 myotubes, firefly/Renilla luciferase, luminescence (AID 1084). The conditions noted are these: higher = more signal, called active from +8 up or from −8 down.
A short description of experiment [9]: binders of probe aFST on microarray, primary screen, stem cell growth factor project, biochemical, small-molecule microarray, fluorescence 635/667 (AID 1086).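 Note: score merges 667 nm fluorescence with signal-to-noise of each printed compound spot.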 Conditions: higher = more signal.
The nature of experiment [10]: binders of probe aHhip on microarray, primary screen, stem cell growth factor project, biochemical, small-molecule microarray, fluorescence 635/667 (AID 1087).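 Note: score merges spot fluorescence at 667nm with spot signal to noise ratio.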 Conditions: higher = more signal.

Each structure is given as a SMILES string. Activity calls are given as the source filed them.

Chain of Pro-neuregulin-1, membrane-bound isoform (Homo sapiens) (Q02297 whole entry, looked up, the tested form may be a part, canonical isoform): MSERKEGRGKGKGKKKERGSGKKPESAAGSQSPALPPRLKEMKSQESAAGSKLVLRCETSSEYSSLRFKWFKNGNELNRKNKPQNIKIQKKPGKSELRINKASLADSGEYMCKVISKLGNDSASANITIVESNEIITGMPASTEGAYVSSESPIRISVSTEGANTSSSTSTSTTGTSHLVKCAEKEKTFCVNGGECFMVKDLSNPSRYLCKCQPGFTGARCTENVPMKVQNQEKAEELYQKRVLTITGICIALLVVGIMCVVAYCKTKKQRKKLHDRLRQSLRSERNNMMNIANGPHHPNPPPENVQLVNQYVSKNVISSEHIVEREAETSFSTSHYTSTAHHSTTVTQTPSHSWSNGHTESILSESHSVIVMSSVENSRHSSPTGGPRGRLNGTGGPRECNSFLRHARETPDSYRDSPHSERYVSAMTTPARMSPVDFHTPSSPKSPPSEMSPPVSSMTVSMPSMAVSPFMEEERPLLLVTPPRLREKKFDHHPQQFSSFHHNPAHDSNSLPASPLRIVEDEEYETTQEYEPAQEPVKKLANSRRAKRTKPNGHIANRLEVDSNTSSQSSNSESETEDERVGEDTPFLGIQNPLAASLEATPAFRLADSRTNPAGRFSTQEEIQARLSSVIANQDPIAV
Chain of Neurogenic locus notch homolog protein 2 (Homo sapiens) (Q04721 whole entry, looked up, canonical isoform): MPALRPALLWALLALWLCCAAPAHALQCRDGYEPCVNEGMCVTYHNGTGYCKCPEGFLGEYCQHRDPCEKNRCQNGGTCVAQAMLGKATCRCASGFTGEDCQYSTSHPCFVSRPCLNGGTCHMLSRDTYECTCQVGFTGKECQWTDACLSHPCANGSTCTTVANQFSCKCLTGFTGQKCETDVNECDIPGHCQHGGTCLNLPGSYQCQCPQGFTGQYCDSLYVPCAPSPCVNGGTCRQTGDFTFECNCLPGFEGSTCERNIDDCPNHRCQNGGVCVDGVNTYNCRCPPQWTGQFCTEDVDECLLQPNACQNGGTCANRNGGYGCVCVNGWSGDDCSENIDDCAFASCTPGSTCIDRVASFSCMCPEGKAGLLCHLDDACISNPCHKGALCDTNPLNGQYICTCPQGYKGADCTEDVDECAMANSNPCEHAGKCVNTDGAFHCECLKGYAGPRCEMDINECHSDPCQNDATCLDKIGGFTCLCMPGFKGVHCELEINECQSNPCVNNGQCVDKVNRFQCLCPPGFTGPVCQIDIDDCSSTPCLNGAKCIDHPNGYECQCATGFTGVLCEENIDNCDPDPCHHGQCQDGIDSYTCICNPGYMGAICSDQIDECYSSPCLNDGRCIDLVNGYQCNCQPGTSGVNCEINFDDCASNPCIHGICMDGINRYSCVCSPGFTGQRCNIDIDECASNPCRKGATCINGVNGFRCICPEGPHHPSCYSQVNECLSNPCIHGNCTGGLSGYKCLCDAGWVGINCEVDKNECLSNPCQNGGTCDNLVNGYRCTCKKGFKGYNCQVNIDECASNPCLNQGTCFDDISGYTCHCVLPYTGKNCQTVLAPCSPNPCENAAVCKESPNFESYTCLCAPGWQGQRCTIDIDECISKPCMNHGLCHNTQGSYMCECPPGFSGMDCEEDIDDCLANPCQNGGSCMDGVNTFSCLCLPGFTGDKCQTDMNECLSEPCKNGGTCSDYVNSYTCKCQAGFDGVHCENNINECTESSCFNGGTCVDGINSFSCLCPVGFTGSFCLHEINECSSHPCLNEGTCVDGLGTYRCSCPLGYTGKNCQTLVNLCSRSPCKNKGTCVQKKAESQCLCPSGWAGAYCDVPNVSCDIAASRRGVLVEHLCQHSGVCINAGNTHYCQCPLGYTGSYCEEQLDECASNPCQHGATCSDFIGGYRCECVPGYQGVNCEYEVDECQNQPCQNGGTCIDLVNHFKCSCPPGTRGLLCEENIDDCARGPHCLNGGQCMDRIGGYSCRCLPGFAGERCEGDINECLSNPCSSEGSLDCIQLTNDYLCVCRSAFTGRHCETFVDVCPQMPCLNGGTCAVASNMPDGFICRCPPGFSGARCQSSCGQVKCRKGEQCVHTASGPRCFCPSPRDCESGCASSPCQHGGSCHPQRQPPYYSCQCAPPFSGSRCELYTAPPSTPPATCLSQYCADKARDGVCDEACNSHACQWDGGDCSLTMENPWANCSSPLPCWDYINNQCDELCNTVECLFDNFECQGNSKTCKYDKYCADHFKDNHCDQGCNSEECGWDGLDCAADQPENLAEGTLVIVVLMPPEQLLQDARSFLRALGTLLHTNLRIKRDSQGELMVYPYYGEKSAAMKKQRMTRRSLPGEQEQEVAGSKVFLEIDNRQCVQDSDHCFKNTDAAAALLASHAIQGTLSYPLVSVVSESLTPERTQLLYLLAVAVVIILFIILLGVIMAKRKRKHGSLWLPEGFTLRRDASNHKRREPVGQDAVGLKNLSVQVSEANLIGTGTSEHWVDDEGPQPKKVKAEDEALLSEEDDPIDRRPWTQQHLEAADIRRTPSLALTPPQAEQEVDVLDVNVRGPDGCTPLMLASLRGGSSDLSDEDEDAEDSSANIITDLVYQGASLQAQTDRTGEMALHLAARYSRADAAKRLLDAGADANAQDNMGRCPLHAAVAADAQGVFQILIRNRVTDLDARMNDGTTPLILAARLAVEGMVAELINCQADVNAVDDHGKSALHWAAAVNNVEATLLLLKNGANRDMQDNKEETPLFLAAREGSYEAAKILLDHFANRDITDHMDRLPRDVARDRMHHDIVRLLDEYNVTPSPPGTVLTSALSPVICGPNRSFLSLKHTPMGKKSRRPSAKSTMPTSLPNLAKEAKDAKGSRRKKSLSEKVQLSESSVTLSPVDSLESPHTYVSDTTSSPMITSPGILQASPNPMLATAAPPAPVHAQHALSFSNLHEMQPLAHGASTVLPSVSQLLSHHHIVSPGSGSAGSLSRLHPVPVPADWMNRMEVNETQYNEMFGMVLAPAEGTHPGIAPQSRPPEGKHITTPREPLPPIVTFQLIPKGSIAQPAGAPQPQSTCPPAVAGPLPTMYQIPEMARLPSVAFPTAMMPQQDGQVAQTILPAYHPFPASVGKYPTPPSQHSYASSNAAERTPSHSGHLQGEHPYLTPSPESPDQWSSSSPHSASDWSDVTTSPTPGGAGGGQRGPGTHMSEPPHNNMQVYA

With `O=C1C[C@@](C(=O)NC2CC2)(c2ccc([N+](=O)[O-])cc2)[C@@H](c2ccc(CO)cc2)N1C1CCCCC1`, the composite z-score in [1] was -0.281; in experiment [2], 0.286; in experiment [3] it was 0.0626; in experiment [4], 0.907; in experiment [5], 0.804; in experiment [6], 1.81. Moreover, the composite z-score in experiment [7] was 1.3; in experiment [9], 0.832; in [10] it was 0.164. For the same molecule, the z-score in [8] is -0.534 (inactive).

Consider `CN(C)CCCCNC(=O)[C@H]1C[C@H]2C(=O)N3CCC[C@H]3C(=O)N2[C@H]1c1cccc(OCCO)c1`, for which the composite z-score in [1] is 0.429; in experiment [2] it was 0.76; in experiment [3], -0.0386; in experiment [4] it was 0.0348; in experiment [5] it was -0.182; in experiment [6] it was 1.94. In addition, the composite z-score in experiment [7] came to 1.28; in [9], 0.081; in [10] it was 0.565. Moreover, the z-score in experiment [8] is 3.81 (inactive).

Consider `C=CCC(OC(C)=O)[C@@H]1[C@@H](N(Cc2cccc3ccccc23)C(=O)Cc2ccc(OC)cc2)c2cc(OCCCO)ccc2N1C(=O)Cc1ccc2ccccc2c1` (stereo not given in full), for which the composite z-score in [1] is -0.289; in experiment [2], -0.176; in [3] it was -0.14; in [4], 0.184; in experiment [5], -0.529; in experiment [6], 0.906. The composite z-score in [7] was -0.29; in experiment [9], 0.165; in experiment [10] it was -0.364. Further, the z-score in experiment [8] is -1.77 (inactive).

As to `CN(C)CCCNC(=O)[C@@]1(Cc2ccccc2I)c2ccccc2C(=O)N(C2CCCCC2)[C@H]1c1ccc(CO)cc1`, the composite z-score in [1] stood at 1.13; in experiment [2], 1.02; in [3], 0.0676; in [4] it was 0.293; in [5] it was 1.24; in [6] it was 0.418. Moreover, the composite z-score is 1.26 in experiment [7], 0.68 in experiment [9] and 0.214 in [10]. Further, in experiment [8], the z-score is -3.32 (inactive).

With `COCCOC(=O)N1C(=O)[C@@]2(c3cc(C#CCCO)ccc31)[C@H](c1ccccc1OCCO)N1[C@H](c3ccccc3)[C@H](c3ccccc3)OC(=O)[C@H]1[C@@H]2C(N)=O`, the composite z-score in [1] was -0.455; in experiment [2], -0.0702; in experiment [3], -0.0723; in experiment [4], 0.758; in experiment [5] it was 1.3; in experiment [6] it was 1.55. The values for the composite z-score in [7], in experiment [9] and in [10] were 1.22, 0.806 and -0.0645, respectively. For the same molecule, the z-score in experiment [8] is -1.9 (inactive).

For the molecule `CCCC=C(CCC)[C@@H](NC(=O)OCC(C)C)c1ccc(C(=O)OC)cc1`, the composite z-score in experiment [1] was -0.443; in [2] it was 0.477; in experiment [3] it was -0.0596; in experiment [4], 0.161; in experiment [5], 0.638; in [6] it was 0.224. The composite z-score in experiment [7] worked out at 0.362; in [9], 0.107; in experiment [10] it was 2.35. Besides, in experiment [8], the z-score was -0.705 (inactive).

On to `O=C(NCCN1CCOCC1)[C@@H]1c2ccccc2C(=O)N(Cc2ccc(OC(F)(F)F)cc2)[C@H]1c1ccc(CO)cc1`, for which the composite z-score in experiment [1] was 0.224; in experiment [2] it was 0.751; in [3] it was -0.0531; in experiment [4], -0.315; in experiment [5], 0.0161; in experiment [6], -0.181. The composite z-score is 0.569 in experiment [7], -0.236 in experiment [9] and -0.0645 in experiment [10]. For the same molecule, the z-score in experiment [8] is -1.39 (inactive).

Turning to `CC(C)C[C@@H]1NC(=O)[C@@]23C(=O)N[C@@H](Cc4ccccc4)C2[C@H](C)[C@@]2(C)O[C@H]2C3/C=C/C/C=C\CNC(=O)CNC1=O` (stereo not given in full), the composite z-score is -0.351 in [1]; 0.0664 in [2]; -0.13 in experiment [3]; 0.573 in experiment [4]; 0.0474 in [5]; 0.458 in [6]. Moreover, the composite z-score in experiment [7] was 0.325; in experiment [9], -0.175; in experiment [10], -0.48. Besides, in [8], the z-score is -0.866 (inactive).

For the molecule `CC(C)C(O)C1C=CC2C(=O)NC(=O)C2N1Nc1ccccn1` (stereo not given), the composite z-score is 0.359 in [1]; -0.103 in [2]; -0.0502 in experiment [3]; 0.138 in experiment [4]; 0.926 in experiment [5]; 0.306 in experiment [6]. Also, the composite z-score is 1.1 in experiment [7], 0.547 in experiment [9] and 0.151 in experiment [10]. Besides, the z-score in experiment [8] is 0.944 (inactive).

For `C=C(CCCC)/C(=C/C[C@H](OC(C)=O)c1cccc(OCCO)c1)c1cnc2ccccc2c1`, the composite z-score in [1] is 0.243; in [2], -0.194; in experiment [3], -0.116; in [4] it was 0.0835; in experiment [5], 0.16; in experiment [6] it was -0.0759. Moreover, the composite z-score in [7] was 0.244; in experiment [9], -0.381; in experiment [10] it was -0.0994. Also, in experiment [8], the z-score is -0.45 (inactive).

Take `CN(C)CCCCNC(=O)[C@H]1C[C@H]2C(=O)NCC(=O)N2[C@H]1c1ccc(O)cc1`: the composite z-score in experiment [1] was -0.772; in [2], -1.42; in [3], -0.273; in experiment [4], -0.814; in [5], -0.929; in [6], 0.68. Moreover, the composite z-score in [7] was 1.07; in experiment [9], 0.0525; in experiment [10], -0.407. Also, the z-score in experiment [8] was 5.11 (inactive).
